Compound activity: PubChem, National Center for Advancing Translational Sciences (NCATS)
Sampled rows, rich in hits. Any-hit rate of the full collection: about 11%.
ALDH1A1 block = blocks purified human ALDH1A1 activity; P00352; 7.3% of 220,000 active; Potency, µM (doses to about 75.3 µM), without a hit: at the highest dose activity, negative = inhibition, most hits filed as inhibitors; AID 1030; Purified ALDH1A1, NADH fluorescence, propionaldehyde substrate;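 note: potency is the fitted concentration of half-maximal effect; plate controls were no enzyme wells and a reference inhibitor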
Target sequence (P00352 whole entry, looked up): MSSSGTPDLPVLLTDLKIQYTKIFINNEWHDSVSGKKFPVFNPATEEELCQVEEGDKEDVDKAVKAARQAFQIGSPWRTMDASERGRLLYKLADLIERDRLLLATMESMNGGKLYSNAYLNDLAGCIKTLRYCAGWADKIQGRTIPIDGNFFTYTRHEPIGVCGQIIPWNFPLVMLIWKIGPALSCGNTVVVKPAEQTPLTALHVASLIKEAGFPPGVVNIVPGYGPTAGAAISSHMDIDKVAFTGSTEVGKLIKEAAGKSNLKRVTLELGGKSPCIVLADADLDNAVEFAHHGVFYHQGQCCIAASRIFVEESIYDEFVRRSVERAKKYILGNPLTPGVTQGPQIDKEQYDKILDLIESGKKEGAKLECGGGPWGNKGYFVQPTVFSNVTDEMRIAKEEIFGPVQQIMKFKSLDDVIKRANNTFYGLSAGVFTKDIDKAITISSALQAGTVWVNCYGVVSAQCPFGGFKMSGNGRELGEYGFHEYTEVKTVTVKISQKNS
HPGD block = inhibitors of human 15-hydroxyprostaglandin dehydrogenase (HPGD); purified HPGD, NADH fluorescence kinetic, PGE2 substrate; Potency, µM, for inactives: top-dose activity change, negative = inhibition, actives largely listed as inhibitors; 4.3% of 150,000 active; note: potency is the fitted concentration of half-maximal effect
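20 nM HPGD preincubated 15 min at room temperature with compound in 50 mM Tris-HCl pH 8, 0.01% Tween 20. Started with 1 mM NAD+ and 30 uM prostaglandin E2; NADH fluorescence (360/450 nm) read 5 times over 30-s intervals, last minus first.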
PNC inhibitor = inhibitors of perinucleolar compartment assembly. PC3M PTB-GFP, PNC prevalence imaging, 16 h; stronger effect = lower value. activity change (PNC), negative = inhibition, % at 10 µM. 3.1% of 140,000 active. AID 2417;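 active = readout at or below -70, meaning at least 70% loss of cells showing the perinucleolar compartment, a nuclear body marking cancer cells; inconclusive = readout between -30 and a set limit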;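 note: plate controls were DMSO wells for no effect and camptothecin positive control wells for full effect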
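Compounds are pinned in duplicate onto adhered PC3M cells stably expressing GFP-tagged PTB and incubated 16 h at 37 C. Cells are then fixed, nuclei stained with Hoechst, and PNC-positive cells counted.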
* = called active by the depositor; ? = inconclusive; nt = not tested or not shown; ! = a repeat was not active; [ ] = another dose, or the depositor's remark. Unless noted, calls come from the whole dose curve; as a rule, active = well fitted inhibition curve with a large enough effect (not every such curve was filed as active); inconclusive = small, poorly fitted or top-dose-only effect, or another doubt; inactive = no such curve, though single readings can be large or run the other way. Unless noted, % is set by controls: 0 for no effect and ±100 for the full control effect.

SMILES | ALDH1A1 block | HPGD block | PNC inhibitor
Nc1ccc(Oc2ccc(N)cc2)cc1 | ? | -14% | nt
CC(/C=C(\C)Nc1ccccc1)=Nc1ccccc1 | 25µM* | nt | nt
O=C1c2ccccc2C(=O)c2ccccc21 | 1% | -5% | nt
c1ccc(C2CNCc3ccccc32)cc1 (centres undefined) | 1% | nt | nt
C/C(O)=C(/C#N)C(=O)Nc1cc(Br)ccc1Br | ? | -8% | nt
CCN(CC)C(=O)c1c(C)[nH]c(=S)c(C#N)c1-c1ccco1 | 7.1µM* | nt | nt
C[C@@H]1CC[C@@H]2N(C1)C[C@H]1[C@@](O)([C@H](O)C[C@]3(O)[C@H]4CC[C@H]5[C@]6(O)O[C@]4(C[C@]13O)[C@@]5(C)CC[C@@H]6O)[C@@]2(C)O | 13%[13.5 µM] | -7% | nt
COc1ccc(C(=O)Nc2ccccc2C(=O)NC(C(=O)NCc2ccco2)C(C)C)cc1 (centres undefined) | -1% | ? | -20
CC(=O)OC(C)(C)/C=C/C(=O)[C@](C)(O)[C@H]1[C@H](O)C[C@@]2(C)[C@@H]3CC=C4[C@H](C[C@H](O)C(=O)C4(C)C)[C@]3(C)C(=O)C[C@]12C | 1% | -11% | -115*
O=C(OCC(=O)c1ccc([N+](=O)[O-])cc1)/C(=C\c1ccc(Cl)cc1)NC(=O)c1ccccc1 | 13µM* | -5% | 18
FC(Cl)(Cl)Cl | 8% | -4% | nt
O=C1NC(=O)N(CCC2=CCCCC2)C(=O)/C1=C\c1cccs1 | 1.3µM* | 0.32µM* | -86*
C/C(=N\NC(=S)Nc1ccccc1)c1c(O)n(C)c(=O)n(C)c1=O | 0.79µM* | ? | -1
Cc1ccc(C2(c3ccc(C)c(O)c3C)CCN(C)CC2)c(C)c1O | -2%[13.5 µM] | -8% | nt
CN1[C@@H]2CC[C@H]1CC(OC(=O)N1Cc3ccccc3NC1=O)C2 (some centres undefined) | -4% | -13% | nt
CCN1C(=O)/C(=C/c2ccc(N(CC)CC)cc2OC)C(=O)NC1=S | 10µM* | nt | nt
O=C1CN=C(c2ccccc2)c2oc3ccc(Br)cc3c2N1 | -13% | -4% | ?
C[C@@]12CC[C@H]3[C@@H](CC[C@H]4C[C@@H](O)CC[C@]43C)[C@H]1CC[C@@H]2C(=O)C[C@H](O)C(F)(F)F | 9%[13.5 µM] | -13% | nt
CC(=O)NNc1ccccc1 | -5% | -2% | nt
Cc1cccc(CS(=O)(=O)Cc2ccc(C(=O)N3CCC4(CC3)OCCO4)o2)c1 | 25µM* | -3% | 10
O=C(O)[C@H](Cc1cnc[nH]1)N1C(=O)c2ccccc2C1=O | -7%[13.5 µM] | -1% | nt
Oc1ccc2c3c1O[C@H]1c4[nH]c5c(c4C[C@@]4(O)[C@@H](C2)N(CC2CC2)CC[C@]314)C[C@]1(O)[C@H]2Cc3ccc(O)c4c3[C@@]1(CCN2CC1CC1)[C@@H]5O4 | -4% | -3% | nt
CCC12CN3CCN(CC(C3)C1O)C2 (centres undefined) | 11% | 4% | -16
O=C(c1ccc(CNS(=O)(=O)c2ccccc2)cc1)N1CCC2(CC1)OCCO2 | 8.9µM* | ? | 5
C[C@H]1O[C@H](O[C@H]2[C@H](O)[C@@H](O)[C@@H](O)[C@H](O)[C@@H]2O)[C@@H](N)C[C@@H]1NC(=N)C(=O)O | ? | -1% | nt
SMILES | ALDH1A1 block | HPGD block | PNC inhibitor
CCOc1ccc2nc(N=Nc3c(O)[nH]c(=S)[nH]c3=O)sc2c1 | -2% | nt | nt
C(=NCCN1CCOCC1)=NC1CCCCC1 | 7%[13.5 µM] | -4% | nt
CCCCC/C=C\C[C@@H](/C=C/C=C\C/C=C\CCCC(=O)O)OO | 3% | -5% | nt
CC(=O)OC[C@]12C[C@H](OC(=O)CC(C)C)C(C)=C[C@H]1O[C@H]1[C@H](O)[C@@H](OC(C)=O)[C@@]2(C)[C@]12CO2 | -10% | -1% | nt
Nc1nc(N)c(N=Nc2ccc([As](=O)(O)O)cc2)c(=O)[nH]1 | 2%[13.5 µM] | -1% | nt
CC1CC2CC(=O)C3CCCN4CCCC2[C@]34C1 (some centres undefined) | 8% | -1% | nt
COC(=O)C(O)(c1ccc(NC(=S)NC(=O)c2ccc(Cl)cc2Cl)c(C)c1)C(F)(F)F (centres undefined) | ? | ? | -17
O=C(NC(Oc1ccccc1)C(Cl)(Cl)Cl)c1ccccc1 (centres undefined) | 20% | -9% | 140
O=C1/C(=C\c2cc3c(cc2Br)OCO3)N2CCC1CC2 | 3.2µM* | ? | ?
COc1ccc(S(=O)(=O)NC(CC(=O)N2CCc3ccccc32)c2ccco2)cc1 (centres undefined) | ? | 5% | -82*
COc1ccc(CN2CCN(Cc3ccccc3)CC2)c(OC)c1 | 2% | -12% | 16
CN(C)CS/C(N)=N/[C@H](O)C(Cl)(Cl)Cl | 3.2µM* | -10% | nt
CCn1cc(C(=O)c2ccccc2)c2ccccc21 | -14% | -9% | 0
O=[N+]([O-])c1ccc2c3c(cccc13)CC2 | 3.2µM* | -28% | nt
Cc1ccccc1N1C(=O)NC(=O)/C(=C\c2ccc3c(c2)CCCN3Cc2ccccc2)C1=O | ? | 1.8µM* | 7
CC(=NCCCN1CCOCC1)c1c(O)n(-c2ccccc2C)c(=O)[nH]c1=O | 14µM* | -8% | 29
COc1cccc(-n2c(O)c(C=NCc3ccc4c(c3)OCO4)c(=O)[nH]c2=O)c1 | -3% | -10% | -6
COc1ccc(CN2CCN(C(=O)Cc3ccccc3)CC2)c(OC)c1 | 18µM* | -2% | 11
O=C(/C=C/c1ccccc1)NC(NC(=S)Nc1cccc2cccnc12)C(Cl)(Cl)Cl (centres undefined) | 3% | ? | nt
COC(=O)CC1(Cc2ccccc2)C(=O)NC(=O)NC1=O | 4% | -4% | ?
Cc1ccc(/C=C2\C(=O)NC(=S)N(c3ccccc3F)C2=O)s1 | 8.9µM* | 2.2µM* | -22
Cc1c(C=C2C(=O)N(C)C(=O)N(C)C2=O)c(=O)n(-c2ccccc2)n1C | 3% | 5% | -10
C#CCOS(=O)OC1CCCCC1Oc1ccc(C(C)(C)C)cc1 (centres undefined) | ? | -19% | nt
C=C(C)C#N | -8% | -4% | nt
C[C@@](Br)(C(=O)O)[C@H](Br)C(=O)O | -2%[13.5 µM] | -3% | nt
Cc1ccc(-n2nc(C)c3c2NC(=O)CSC3c2ccc3c(c2)OCO3)cc1 (centres undefined) | ? | 18µM* | 48
O=C(OCC(=O)N1CCN(c2ccccc2)CC1)c1cnc(Cl)c(Cl)c1 | 8.9µM* | nt | nt
COc1ccc(C(=O)C2CCCN(Cc3ccccn3)C2)c(OC)c1 (centres undefined) | -4% | nt | nt
C[C@@H]1C[C@@H](O)[C@@]2(O)[C@]13CC(=O)OC[C@]2(C)[C@@](C)(O)C(=O)C3 | 15% | -5% | nt
c1ccc2sc(C3(N4CCCC4)CCCCC3)cc2c1 | 4% | nt | nt
